Experimental data taken from PubChem BioAssay (NCI).
This is part of a sample that, as a whole, favours compounds with a hit. Of some 79,000 tested, about 15% had one in any assay. Unmarked numbers belong to inactive results. The source made the active and inactive calls. Cut-off read from the data, not from the text of the source: active = growth inhibition above about 70%; inactive = the rest.

Experiments:
[1] = NCI Yeast Anticancer Drug Screen. Data for the rad52 strain (AID 147);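 note: 0% = growth of vehicle-treated control cultures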; details: S. cerevisiae rad52 mutant growth inhibition, stronger effect = higher value
Method in brief: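 Screen used a yeast mutant impaired in DNA repair. After compound exposure, growth was measured. Values reflect inhibition compared with vehicle-treated cells.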

[2] = NCI Yeast Anticancer Drug Screen. Data for the wt1 strain (AID 149);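 note: 0% = growth of vehicle-treated wt1 cultures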; details: S. cerevisiae wt1 strain (SPY 50644) growth inhibition, stronger effect = higher value
Method in brief: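 Growth inhibition read against vehicle controls after compound exposure of the wt1 yeast strain.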

[3] = NCI Yeast Anticancer Drug Screen. Data for the rad50EPP+ strain (AID 151);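 note: 0% = growth of vehicle-treated control cultures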; details: S. cerevisiae rad50 mutant strain, stronger effect = higher value
Method in brief: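 Exposing the rad50EPP+ strain to each compound, growth was compared with vehicle-only cultures to give inhibition.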

[4] = NCI Yeast Anticancer Drug Screen. Data for the mgt1 strain (AID 153); details: S. cerevisiae mgt1 mutant growth inhibition, stronger effect = higher value
Method in brief: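 Genetically defined yeast (mgt1) treated with compound; inhibition of growth expressed against vehicle-treated controls.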

[5] = NCI Yeast Anticancer Drug Screen. Data for the rad50 strain (AID 155);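 note: 0% = growth of vehicle-only cultures of the same strain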; details: S. cerevisiae rad50 strain growth inhibition, stronger effect = higher value
Method in brief: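 Readout: growth inhibition relative to vehicle-treated cultures. Compound exposure was carried out in a genetically defined yeast strain deficient in DNA damage repair.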

[6] = NCI Yeast Anticancer Drug Screen. Data for the mec2-1 strain (AID 157); details: S. cerevisiae mec2-1 strain, stronger effect = higher value
Method in brief: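 Readout is yeast growth inhibition, normalised to vehicle-treated controls, in the mec2-1 strain exposed to compound.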

[7] = NCI Yeast Anticancer Drug Screen. Data for the rad14 strain (AID 159);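 note: 0% = growth of vehicle-treated control cultures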; details: S. cerevisiae rad14 strain growth inhibition, stronger effect = higher value
Method in brief: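 Growth inhibition vs vehicle controls; genetically altered yeast strain (DNA damage repair defect) treated with test compounds.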

[8] = NCI Yeast Anticancer Drug Screen. Data for the sgs1 mgt1 strain (AID 161);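 note: 0% = growth of cultures given vehicle only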; details: S. cerevisiae sgs1 mgt1 strain, stronger effect = higher value
Method in brief: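 This yeast growth screen uses a strain with defined DNA-repair lesions; compound-treated growth is compared with vehicle-treated growth.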

[9] = NCI Yeast Anticancer Drug Screen. Data for the CLN2oe strain (AID 163);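 note: 0% = growth of vehicle-only control cultures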; details: S. cerevisiae CLN2oe strain, stronger effect = higher value
Method in brief: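 Values reflect how much compound exposure reduced yeast growth, referenced to vehicle-exposed cells. Assay organism is a strain with a defined genetic change affecting cell-cycle control.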

[10] = NCI Yeast Anticancer Drug Screen. Data for the cln2 rad14 strain (AID 165);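 note: 0% = growth equal to vehicle treated cultures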; details: S. cerevisiae cln2 rad14 strain, stronger effect = higher value
Method in brief: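 Relative to vehicle controls, growth inhibition of compound-treated cln2 rad14 yeast was recorded.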

[11] = NCI Yeast Anticancer Drug Screen. Data for the bub3 strain (AID 167); details: S. cerevisiae bub3 mutant strain, stronger effect = higher value
Method in brief: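 Readout: yeast growth inhibition, expressed relative to vehicle-only wells. The test organism is a mutant strain from a panel with lesions in DNA repair or checkpoint genes.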

[12] = NCI Yeast Anticancer Drug Screen. Data for the wt2 strain (AID 169);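 note: 0% = growth of vehicle-treated yeast cultures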; details: S. cerevisiae wt2 strain growth inhibition, stronger effect = higher value
Method in brief: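 Values express reduction in yeast growth under compound treatment, referenced to vehicle-treated cells.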

[13] = NCI Yeast Anticancer Drug Screen. Data for the mlh1 strain (AID 171);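 note: 0% = growth of vehicle-treated control cultures of the same strain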; details: S. cerevisiae mlh1 strain growth inhibition, stronger effect = higher value
Method in brief: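 Steps: expose the defined-mutant yeast strain to compound; expose a parallel culture to vehicle; measure growth; express compound effect as inhibition relative to the vehicle culture.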

[14] = NCI Yeast Anticancer Drug Screen. Data for the sgs1 strain (AID 173);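 note: 0% = growth of vehicle-only control cultures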; details: S. cerevisiae sgs1 mutant, stronger effect = higher value
Method in brief: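 Treat defined-mutant yeast with compound; measure growth; calculate inhibition relative to vehicle-treated cells.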

[15] = NCI Yeast Anticancer Drug Screen. Data for the mlh1 rad18 strain (AID 175); details: S. cerevisiae mlh1 rad18 strain growth inhibition, stronger effect = higher value
Method in brief: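 Test agents were incubated with a yeast strain of defined genotype (DNA damage repair defect). Inhibition of growth was derived by comparison with vehicle-exposed cultures.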

[16] = NCI Yeast Anticancer Drug Screen. Data for the rad18 strain (AID 177); details: S. cerevisiae rad18 mutant growth inhibition, stronger effect = higher value
Method in brief: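 A genetically defined yeast mutant impaired in DNA damage repair was treated with test compounds, then its growth was measured against cultures receiving vehicle alone.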

[17] = at 5.0 µM (retest, dose inferred, filed as 0.5)
[18] = at 50.0 µM (retest, dose inferred, filed as 5.0)

COc1cccc2nc3ccccc3nc12
growth inhibition ([1]; at 1.2 µM): 1%
growth inhibition ([1]; at 3.7 µM): 7%
growth inhibition ([1]; at 11.0 µM): 34%
growth inhibition ([1]; at 33.0 µM): 90% (active)
growth inhibition ([1]; at 100.0 µM): 97% (active)
growth inhibition ([2]; at 1.2 µM): -2%
growth inhibition ([2]; at 3.7 µM): -2%
growth inhibition ([2]; at 11.0 µM): 3%
growth inhibition ([2]; at 33.0 µM): 45%
growth inhibition ([2]; at 100.0 µM): 91% (active)
growth inhibition ([3]; at 1.2 µM): 1%
growth inhibition ([3]; at 3.7 µM): 8%
growth inhibition ([3]; at 11.0 µM): 34%
growth inhibition ([3]; at 33.0 µM): 79% (active)
growth inhibition ([3]; at 100.0 µM): 94% (active)
growth inhibition ([4]; at 1.2 µM): 1%
growth inhibition ([4]; at 3.7 µM): 1%
growth inhibition ([4]; at 11.0 µM): 6%
growth inhibition ([4]; at 33.0 µM): 75% (active)
growth inhibition ([4]; at 100.0 µM): 95% (active)
growth inhibition ([5]; at 1.2 µM): 2%
growth inhibition ([5]; at 3.7 µM): 15%
growth inhibition [5, 17]: -22%
growth inhibition ([5]; at 11.0 µM): 45%
growth inhibition ([5]; at 33.0 µM): 91% (active)
growth inhibition [5, 18]: 65%
growth inhibition ([5]; at 50.0 µM): 83.6% (active)
growth inhibition ([5]; at 100.0 µM): 97% (active)
growth inhibition ([6]; at 1.2 µM): -2%
growth inhibition ([6]; at 3.7 µM): 2%
growth inhibition [6, 17]: -5%
growth inhibition ([6]; at 11.0 µM): 4%
growth inhibition ([6]; at 33.0 µM): 35%
growth inhibition [6, 18]: 17%
growth inhibition ([6]; at 50.0 µM): 31.3%
growth inhibition ([6]; at 100.0 µM): 89% (active)
growth inhibition ([7]; at 1.2 µM): -2%
growth inhibition ([7]; at 3.7 µM): 0%
growth inhibition ([7]; at 11.0 µM): 2%
growth inhibition ([7]; at 33.0 µM): 30%
growth inhibition ([7]; at 100.0 µM): 82% (active)
growth inhibition [8, 17]: -19%
growth inhibition [8, 18]: 5%
growth inhibition ([8]; at 50.0 µM): 4.55%
growth inhibition ([9]; at 1.2 µM): 0%
growth inhibition ([9]; at 3.7 µM): 1%
growth inhibition ([9]; at 11.0 µM): 1%
growth inhibition ([9]; at 33.0 µM): 48%
growth inhibition ([9]; at 100.0 µM): 91% (active)
growth inhibition [10, 17]: -14%
growth inhibition [10, 18]: 18%
growth inhibition ([10]; at 50.0 µM): 9.4%
growth inhibition ([11]; at 1.2 µM): 1%
growth inhibition ([11]; at 3.7 µM): -11%
growth inhibition [11, 17]: -25%
growth inhibition ([11]; at 11.0 µM): 2%
growth inhibition ([11]; at 33.0 µM): 56%
growth inhibition [11, 18]: 19%
growth inhibition ([11]; at 50.0 µM): 24.9%
growth inhibition ([11]; at 100.0 µM): 94% (active)
growth inhibition ([12]; at 1.2 µM): -2%
growth inhibition ([12]; at 3.7 µM): -1%
growth inhibition ([12]; at 11.0 µM): 8%
growth inhibition ([12]; at 33.0 µM): 50%
growth inhibition ([12]; at 100.0 µM): 96% (active)
growth inhibition ([13]; at 1.2 µM): 0%
growth inhibition ([13]; at 3.7 µM): 3%
growth inhibition ([13]; at 11.0 µM): -2%
growth inhibition ([13]; at 33.0 µM): 51%
growth inhibition ([13]; at 100.0 µM): 97% (active)
growth inhibition ([14]; at 1.2 µM): -6%
growth inhibition ([14]; at 3.7 µM): -8%
growth inhibition ([14]; at 11.0 µM): 0%
growth inhibition ([14]; at 33.0 µM): 38%
growth inhibition ([14]; at 100.0 µM): 88% (active)
growth inhibition [15, 17]: -3%
growth inhibition [15, 18]: 36%
growth inhibition ([15]; at 50.0 µM): 43.1%
growth inhibition ([16]; at 1.2 µM): -3%
growth inhibition ([16]; at 3.7 µM): -2%
growth inhibition ([16]; at 11.0 µM): 16%
growth inhibition ([16]; at 33.0 µM): 84% (active)
growth inhibition ([16]; at 100.0 µM): 95% (active)

CCCc1cc(C(=O)OCC)cc(CCC)c1O
growth inhibition ([1]; at 1.2 µM): -2%
growth inhibition ([1]; at 3.7 µM): -8%
growth inhibition ([1]; at 11.0 µM): -9%
growth inhibition ([1]; at 33.0 µM): -11%
growth inhibition ([1]; at 100.0 µM): 97% (active)
growth inhibition ([2]; at 1.2 µM): -1%
growth inhibition ([2]; at 3.7 µM): -5%
growth inhibition ([2]; at 11.0 µM): -9%
growth inhibition ([2]; at 33.0 µM): -13%
growth inhibition ([2]; at 100.0 µM): 93% (active)
growth inhibition ([3]; at 1.2 µM): -2%
growth inhibition ([3]; at 3.7 µM): 3%
growth inhibition ([3]; at 11.0 µM): 14%
growth inhibition ([3]; at 33.0 µM): 21%
growth inhibition ([3]; at 100.0 µM): 25%
growth inhibition ([4]; at 1.2 µM): -3%
growth inhibition ([4]; at 3.7 µM): -4%
growth inhibition ([4]; at 11.0 µM): -9%
growth inhibition ([4]; at 33.0 µM): -12%
growth inhibition ([4]; at 100.0 µM): 97% (active)
growth inhibition ([5]; at 1.2 µM): -8%
growth inhibition ([5]; at 3.7 µM): -49%
growth inhibition [5, 17]: 5%
growth inhibition ([5]; at 11.0 µM): 16%
growth inhibition ([5]; at 33.0 µM): 0%
growth inhibition [5, 18]: 3%
growth inhibition ([5]; at 50.0 µM): 93.1% (active)
growth inhibition ([5]; at 100.0 µM): 98% (active)
growth inhibition ([6]; at 1.2 µM): -4%
growth inhibition ([6]; at 3.7 µM): -5%
growth inhibition [6, 17]: -47%
growth inhibition ([6]; at 11.0 µM): -13%
growth inhibition ([6]; at 33.0 µM): -12%
growth inhibition [6, 18]: 8%
growth inhibition ([6]; at 50.0 µM): 96.1% (active)
growth inhibition ([6]; at 100.0 µM): 95% (active)
growth inhibition ([7]; at 1.2 µM): -1%
growth inhibition ([7]; at 3.7 µM): -2%
growth inhibition ([7]; at 11.0 µM): -11%
growth inhibition ([7]; at 33.0 µM): -8%
growth inhibition ([7]; at 100.0 µM): 96% (active)
growth inhibition [8, 17]: 1%
growth inhibition [8, 18]: 27%
growth inhibition ([8]; at 50.0 µM): 79.3% (active)
growth inhibition ([9]; at 1.2 µM): -1%
growth inhibition ([9]; at 3.7 µM): -6%
growth inhibition ([9]; at 11.0 µM): -9%
growth inhibition ([9]; at 33.0 µM): -30%
growth inhibition ([9]; at 100.0 µM): 96% (active)
growth inhibition [10, 17]: 2%
growth inhibition [10, 18]: -29%
growth inhibition ([10]; at 50.0 µM): 93.8% (active)
growth inhibition ([11]; at 1.2 µM): 0%
growth inhibition ([11]; at 3.7 µM): 10%
growth inhibition [11, 17]: 31%
growth inhibition ([11]; at 11.0 µM): 39%
growth inhibition ([11]; at 33.0 µM): 63%
growth inhibition [11, 18]: 77% (active)
growth inhibition ([11]; at 50.0 µM): 96.7% (active)
growth inhibition ([11]; at 100.0 µM): 97% (active)
growth inhibition ([12]; at 1.2 µM): -1%
growth inhibition ([12]; at 3.7 µM): 4%
growth inhibition ([12]; at 11.0 µM): -7%
growth inhibition ([12]; at 33.0 µM): -3%
growth inhibition ([12]; at 100.0 µM): 94% (active)
growth inhibition ([13]; at 1.2 µM): -4%
growth inhibition ([13]; at 3.7 µM): -4%
growth inhibition ([13]; at 11.0 µM): -8%
growth inhibition ([13]; at 33.0 µM): -8%
growth inhibition ([13]; at 100.0 µM): 98% (active)
growth inhibition ([14]; at 1.2 µM): -2%
growth inhibition ([14]; at 3.7 µM): -2%
growth inhibition ([14]; at 11.0 µM): -3%
growth inhibition ([14]; at 33.0 µM): 18%
growth inhibition ([14]; at 100.0 µM): 95% (active)
growth inhibition [15, 17]: 2%
growth inhibition [15, 18]: 7%
growth inhibition ([15]; at 50.0 µM): 93.5% (active)
growth inhibition ([16]; at 1.2 µM): -6%
growth inhibition ([16]; at 3.7 µM): 0%
growth inhibition ([16]; at 11.0 µM): -5%
growth inhibition ([16]; at 33.0 µM): -1%
growth inhibition ([16]; at 100.0 µM): 98% (active)
